# Laboratory results from PubChem BioAssay AID1491 (National Center for Advancing Translational Sciences (NCATS), 2009).
# Results filed as inconclusive are left out. The source made the active and inactive calls. Calls follow the shape of the dose curve; as a rule, active = well fitted inhibition curve with a large enough effect in the main read-out, with a control signal flat; inconclusive = small, poorly fitted or top-dose-only effect, or a change in a side signal; inactive = flat fitted curve, though single readings scatter.
# Molecular target: Neuropeptide S receptor (Homo sapiens) (UniProt Q6W5P4)
# Experiment: Confirmation Concentration-Response Assay for Antagonists of the Neuropeptide S Receptor: cAMP Signal Transduction
# Conditions: CHO-NPSR cells, cAMP TR-FRET, antagonist mode; series mostly up to 22.3 µM
# From the text: NIH Chemical Genomics Center [NCGC] NIH Molecular Libraries Probe Production centers Network [MLPCN] MLPCN Grant: X01-DA026210-01 Assay Submitter (PI): Heilig, Markus Alexander NCGC Assay Overview: Neuropeptide S receptor (NPSR), previously known as GPR154, is a recently de-orphanized G protein coupled receptor. Its endogenous ligand is the 20 amino acids peptide Neuropeptide S (NPS). […] NPS and its receptor are found in various tissues. Specifically they are highly expressed in brain areas that have been implicated in modulation of arousal, stress and anxiety. Central administration of NPS in mice produces an unusual profile of activity by inducing wakefulness and arousal, while at the same time suppressing anxiety. Therefore, NPSR may represent a novel drug target for the treatment of sleep and anxiety disorders. To identify NPSR antagonists, we developed a cell-based cAMP assay. NPS can stimulate the production of cAMP in Chinese hamster ovary cells stably expressing NPS receptor. This change in intracellular cAMP level can be detected by a homogeneous LANCE cAMP assay based on the TR-FRET (time resolved fluorescence resonance energy transfer) between a europium-labeled cAMP tracer complex and a cAMP-specific antibody labeled with Alexa Fluor 647. The europium-labeled cAMP tracer complex is formed by the tight interaction between Biotin-cAMP (b-cAMP) and streptavidin labeled with Europium-W8044 chelate (Eu-SA). Light pulse at 320 nm excites the europium of the cAMP tracer and the energy emitted is transferred to the Alexa molecule bound to the cAMP antibody, generating a TR-FRET signal at 665 nm. Residual energy from the europium will produce a light at 620 nm. The native unlabeled cAMP from cell lysates competes with the europium-cAMP tracer for antibody binding and reversely reduces the emission signal of Alexa by interrupting FRET between the two labeled molecules. Both emission signals from the FRET donor (620 nm) and the acceptor (665 nm) can be detected by a plate reader in the TRF mode. Expression of result in fluorescence ratio (665 nm/620 nm) helps to normalize differences due to cell density and reagent dispensing. This assay was successfully optimized to a 1536-well plate format. Select compounds from the primary screen (AID 1461) were chosen for confirmation based on potency, efficacy, SAR, and activity across other assays in PubChem and at NCGC. Other compounds are analogs of active compounds from the primary sceen.
# NCGC Assay Protocol Summary: A Chinese hamster ovary (CHO) cell line stably expressing the NPS receptor (CHO-NPSR) was obtained from Dr. Heilig lab at NIAAA and maintained in F-12 Kaighn's media (Invitrogen, Carlsbad, CA, 21127) supplemented with 10 % FBS, 100 units/ml penicillin, 100 ug/ml streptomycin and 250 ug/ml geneticin at 37C, 5% CO2 in a humidified atmosphere. Before the assay, aliquots of cells were frozen and stored at -135C. The assay was performed in 1536-well format. Data are reported for both the ratio of the two emission wavelengths, and also for the component 'donor' channel, Em2=620. […] IC50 values were determined from concentration-response data modeled with the standard Hill equation. NPS 1536-well assay protocol: (1) Fresh or frozen CHO-NPSR cells were suspended in F-12 Kaighn's media supplemented with 10 % FBS, 100 units/ml penicillin and 100 ug/ml streptomycin. Cells were plated at 4 ul/well (1200 cells) to white, tissue culture treated 1536-well plates, and then cultured at 37C, 5 % CO2 for 16 to 30 hours. (2) Add 23 nl/well of compound in DMSO solution. The final titration for each compound was between 0.6 nM and 46 uM. (3) Add 1 ul of stimulation reagent (1X HBSS buffer, 5 mM HEPES, 0.1% BSA, 500 uM RO-201724 (Sigma-Aldrich, B8279), 1.5% Alexa 647-labeled anti-cAMP antibody (from Perkin Elmer), 100 nM NPS) (4) Incubation at 37C, 5 % CO2 for 60 min. (5) Add 1 ul/well detection reagent. […]
# Potency is read from the fitted curve at half-maximal effect.
# Neuropeptide S receptor (Homo sapiens), sequence (Q6W5P4 whole entry, looked up): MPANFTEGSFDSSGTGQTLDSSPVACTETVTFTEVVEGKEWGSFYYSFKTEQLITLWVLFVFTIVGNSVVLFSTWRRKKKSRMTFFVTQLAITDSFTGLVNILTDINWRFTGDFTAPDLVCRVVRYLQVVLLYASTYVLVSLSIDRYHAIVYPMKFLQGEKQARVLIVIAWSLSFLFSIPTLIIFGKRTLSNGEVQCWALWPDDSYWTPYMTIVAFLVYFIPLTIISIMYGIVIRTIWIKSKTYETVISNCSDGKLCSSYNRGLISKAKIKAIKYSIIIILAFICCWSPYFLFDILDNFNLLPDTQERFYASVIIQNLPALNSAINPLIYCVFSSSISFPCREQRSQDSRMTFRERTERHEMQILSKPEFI
row,SMILES,Potency
1,C[C@H]1CCCC(=O)CCCCCc2cc(O)cc(O)c2C(=O)O1,inactive
2,Cc1cc(C=C2C(=O)NC(=S)NC2=O)c(C)n1-c1ccc2c(c1)OCO2,12.6 µM (active)
3,CN(C)C(=S)SSC(=S)N(C)C,inactive
4,Cn1ncnc2c(=O)n(C)c(=O)nc1-2,inactive
5,CCOC(=O)c1c(-n2c(C)cc(C=C3C(=O)NC(=S)NC3=O)c2C)sc2c1CCCC2,10 µM (active)
6,C=CCN1C(=O)/C(=C/c2cccs2)C(=O)NC1=S,11.2 µM (active)
7,C=C1C(=O)O[C@@H]2C[C@@H](C)[C@@H]3C=CC(=O)[C@@]3(C)[C@@H](OC(=O)CC(=O)O[C@H]3[C@@H]4C(=C)C(=O)O[C@@H]4C[C@@H](C)[C@@H]4C=CC(=O)[C@]43C)[C@H]12,1 µM (active)
8,Cc1c(P(=S)(c2ccccc2)c2ccccc2)[n+]2ccccc2n1C,1.12 µM (active)
9,C=C(C=O)CC1CC(O)[C@]2(C)OC3CC4OC5C[C@]6(C)O[C@]7(C)CCC8OC9C[C@]%10(C)OC%11C(C)=CC(=O)OC%11CC%10OC9C[C@@H](C)C8OC7CC6O[C@]5(C)CC5OC5C4OC3CC2O1 (stereo partly specified),inactive
10,CC(=O)Nc1cc([As](=O)(O)O)ccc1O,inactive
11,Cc1cccc(N2C(=O)NC(=O)/C(=C\c3cnn(-c4ccccc4)c3)C2=O)c1,10 µM (active)
